Values without a mark were called inactive.
Note: test concentration not given here.

The first assay is described as follows: growth modulation of vineyard yeast isolate – strain RM11-1a, OD600, basal, 24 h, primary screen (AID 1177).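 Note: cultures grown under basal conditions with no added stressor.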 The conditions noted are these: S. cerevisiae RM11-1a growth, OD600, 24 h; higher = more signal, called active from +8 up or from −8 down.
Regarding `COCCCNC(=O)[C@@]1(Sc2ccc(C)cc2)CC(=O)N(C2CCCCC2)[C@@H]1c1ccc(CO)cc1`, the z-score was 0.0315.

Turning to `O=C1C2C=CC(C(O)c3ccccc3)N(Nc3ccccc3F)C2C(=O)N1c1ccccc1` (configuration not stated), the z-score was 0.0428.

As to `CCC[C@@H]1C[C@@]1(CCC)[C@@H](NC(=O)OCc1ccccc1)c1ccc(-c2ccccc2)cc1`, the z-score is 0.259.

With `N#Cc1ccc(C(O)C2C=CC3C(=O)N(c4ccccc4)C(=O)C3N2Nc2ccccc2)cc1` (configuration not stated), the z-score was -0.433.

Turning to `C=CCC(OC(C)=O)[C@@H]1[C@@H](N(Cc2ccc(-c3ccccc3)cc2)C(=O)Cc2ccc(F)cc2)c2cc(OCCCO)ccc2N1C(=O)Cc1ccc(OC)cc1` (some centres not stated), the z-score was 0.313.

As for `COc1ccc([Si](C)(C)[C@@H]2[C@@H](CC(=O)N(CCO)Cc3ccccc3)O[C@]3(C(=O)N(c4ccccc4)c4ccccc43)[C@H]2C)cc1`, the z-score was 0.525.

For `COC(=O)[C@@]1(Cc2ccccc2)[C@@H]2C(=CC(=O)[C@H]2CC(=O)C(=O)N(C)C)CN1C(=O)c1ccccc1`, the z-score is -0.224.

`CN(C)C(=O)[C@@]1(Cc2ccccc2CN=[N+]=[N-])N=C(c2ccc(OCCCO)cc2)O[C@H]1c1ccccc1CN=[N+]=[N-]`: the z-score was 2.07.

`CCOc1cc(C(O)C2C=CC3C(=O)N(c4ccccc4)C(=O)C3N2Nc2ccc(C#N)cc2)ccc1O` (configuration not stated): the z-score is 0.093.

On to `COc1ccc([Si](C)(C)[C@@H]2[C@@H](CC(=O)N3Cc4ccccc4C[C@H]3CO)O[C@]3(C(=O)N(Cc4cccc(N5C(=O)c6cccc7cccc5c67)c4)c4ccccc43)[C@H]2C)cc1`, for which the z-score was 0.618.

As for `COc1ccc(-c2nc(-c3ccccc3)c3c(c2C)CO[Si]3(C(C)C)C(C)C)cn1`, the z-score was -0.278.

The nature of another assay: growth of efflux-deficient E. coli DRC39 – strain DRC39, OD650, 24 h, E. coli filamentation inducers, primary screen (AID 1178).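 Note: growth measured as culture turbidity by optical density at 650 nm.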 The conditions noted are these: E. coli DRC39 acrAB, higher = more signal, called active from +8 up or from −8 down.
Take `CCOC(=O)C[C@H]1[C@H](OC(=O)Cc2ccc3c(c2)OCO3)[C@@H](NC(=O)CC(C)C)c2cc(OCCCO)ccc2N1C(=O)Cc1ccc(OC)cc1`: the z-score was 0.287.

As to `CCOC(=O)C1=C[C@@H](c2ccccc2)N(S(=O)(=O)c2ccc(C)cc2)[C@H]1c1ccccc1Cl`, the z-score is -0.581.

Consider `C[N+](C)(C)CCCC[C@@H]1NC(=O)[C@H]2C[C@@H](C(=O)NCCCCCCN)[C@@H](c3ccc(O)cc3)N2C1=O`, for which the z-score is -0.231.

For the molecule `C=C(COC)C(=O)CC[C@@H](OC(=O)c1cccnc1)c1ccc(OCCO)cc1`, the z-score was 0.864.

`COC(=O)[C@@]1(Cc2ccc(OC)cc2)[C@H]2c3cc(C(=O)N4CCCC4)n(Cc4c(-c5ccccc5)noc4C)c3C[C@H]2CN1C(=O)c1ccccc1`: the z-score was 0.343.

For `COCCCNC(=O)[C@]1(CCS(=O)(=O)c2ccccc2)N=C(c2ccc(OCCCO)cc2)O[C@@H]1c1ccccc1CN=[N+]=[N-]`, the z-score was 0.0971.

For `COC(=O)[C@@]1(Cc2ccc(F)cc2)[C@H]2c3cc(C(=O)N(C)C)n(CCc4ccc(O)c(OC)c4)c3C[C@H]2CN1C(=O)c1ccccc1`, the z-score was -0.952.

Regarding `COC(=O)[C@@]1(Cc2ccccc2)[C@H]2c3cc(C(=O)N(C)C)n(CCN4CNCC4=O)c3C[C@H]2CN1C(=O)c1ccccc1`, the z-score was -0.459.

`O=C1O[C@H](c2ccccc2)[C@H](c2ccccc2)N2[C@H]1[C@@H](C(=O)Nc1nc3ccccc3s1)[C@]1(C(=O)Nc3ccc(C#CCCO)cc31)[C@H]2c1ccc(O)cc1`: the z-score is 0.266.

For the molecule `COC(=O)c1cn(C[C@@H](Cc2ccccc2)NC(=O)N[C@H](CO)CCc2oc(C(C)=O)c(C(=O)OC)c2C(=O)OC)nn1`, the z-score is 1.3.

Consider `COCCOC(=O)N1C(=O)[C@@]2(c3cc(C#CC4=CCCCC4)ccc31)[C@H](C(=O)N1CCCCCCC1)[C@H]1C(=O)O[C@H](c3ccccc3)[C@H](c3ccccc3)N1[C@@H]2c1ccc(O)cc1`, for which the z-score was -0.698.

As for `CCOC(=O)C[C@H]1[C@H](OC(=O)c2ccccc2-c2ccccc2)[C@@H](NC(=O)C2CCCCC2)c2cc(OCCCO)ccc2N1C(=O)Cc1ccc(OC)cc1`, the z-score is -0.506.

Turning to `COc1ccc(-c2cc3c(c(CCc4ccccc4)n2)[Si](C(C)C)(C(C)C)OC3)cn1`, the z-score was 0.152.

For `COC(=O)[C@@]1(Cc2ccccc2)[C@H]2c3cc(C(=O)N(C)C)n(CCc4ccc(O)c(OC)c4)c3C[C@H]2CN1C(=O)c1ccccc1`, the z-score was -0.514.

Take `COC(=O)Cn1c(C(=O)N(C)C)cc2c1C[C@H]1CN(C(=O)c3ccccc3)[C@@](Cc3ccc(F)cc3)(C(=O)OC)[C@@H]21`: the z-score is -0.61.

As to `C=CCNC(=O)[C@H]1[C@@H]2C(=O)O[C@@H](c3ccccc3)[C@@H](c3ccccc3)N2[C@@H](c2ccc(O)cc2)[C@]12C(=O)N(C(=O)OCCOC)c1ccccc12`, the z-score is -0.919.

In the case of `CC(C)N1C(=O)c2ccccc2[C@@H](C(=O)NC2CC2)[C@@H]1c1ccc(CO)cc1`, the z-score was 0.0426.

Consider `O=C1N(Cc2ccccc2)Cc2ccccc2[C@@H]2OC(c3ccc(OCCCO)cc3)=N[C@]12CCS(=O)(=O)c1ccccc1`, for which the z-score is 0.153.

With `CC(C)C(=C=CC[C@H](O)c1ccc(OCCO)cc1)C[C@H](O)c1ccccn1`, the z-score was 1.37.

Regarding `COC(=O)c1nc2oc1CC[C@@H](CO)NC(=O)N(C)Cc1cnnn1C[C@H](Cc1ccccc1)NC2=O`, the z-score was 0.218.

On to `CCOC(=O)C[C@H]1[C@H](OC(=O)Cc2ccc3c(c2)OCO3)[C@@H](NC(=O)Cc2ccc(OC)cc2)c2cc(OCCCO)ccc2N1C(=O)c1ccc2ccccc2n1`, for which the z-score was 2.3.

Consider `CCCCCCCCCCC(O)C1C=CC2C(=O)N(C)C(=O)C2N1NC(=O)OC(C)(C)C` (configuration not stated), for which the z-score is -0.235.

Turning to `O=C1NC(=O)C2C1C=CC(C(O)c1c(F)cccc1Cl)N2Nc1ccc(Cl)cc1Cl` (configuration not stated), the z-score was -0.854.

For `O=C1O[C@H](c2ccccc2)[C@H](c2ccccc2)N2[C@H]1[C@@H](C(=O)Nc1nc3ccccc3s1)[C@]1(C(=O)Nc3ccc(C#CC4(O)CCCCCC4)cc31)[C@H]2c1ccccc1OCCO`, the z-score is -0.295.

In the case of `CC(C)[Si](C#C[Si](C(C)C)(C(C)C)C(C)C)(O[C@H](C)c1cn([C@H](CO)Cc2ccccc2)nn1)C(C)C`, the z-score is 1.17.

On to `COCCCNC(=O)[C@@]1(Sc2ccc(C)cc2)CC(=O)N(C2CCCCC2)[C@@H]1c1ccc(CO)cc1`, for which the z-score was 0.235.

As for `O=C1C2C=CC(C(O)c3ccccc3)N(Nc3ccccc3F)C2C(=O)N1c1ccccc1` (configuration not stated), the z-score is -0.737.

As to `CCC[C@@H]1C[C@@]1(CCC)[C@@H](NC(=O)OCc1ccccc1)c1ccc(-c2ccccc2)cc1`, the z-score was 0.358.

`N#Cc1ccc(C(O)C2C=CC3C(=O)N(c4ccccc4)C(=O)C3N2Nc2ccccc2)cc1` (configuration not stated): the z-score is 0.366.

As to `C=CCC(OC(C)=O)[C@@H]1[C@@H](N(Cc2ccc(-c3ccccc3)cc2)C(=O)Cc2ccc(F)cc2)c2cc(OCCCO)ccc2N1C(=O)Cc1ccc(OC)cc1` (some centres not stated), the z-score was -0.455.

Regarding `COc1ccc([Si](C)(C)[C@@H]2[C@@H](CC(=O)N(CCO)Cc3ccccc3)O[C@]3(C(=O)N(c4ccccc4)c4ccccc43)[C@H]2C)cc1`, the z-score was 1.21.

As to `COC(=O)[C@@]1(Cc2ccccc2)[C@@H]2C(=CC(=O)[C@H]2CC(=O)C(=O)N(C)C)CN1C(=O)c1ccccc1`, the z-score is 0.677.

For `CN(C)C(=O)[C@@]1(Cc2ccccc2CN=[N+]=[N-])N=C(c2ccc(OCCCO)cc2)O[C@H]1c1ccccc1CN=[N+]=[N-]`, the z-score is 0.117.

As for `CCOc1cc(C(O)C2C=CC3C(=O)N(c4ccccc4)C(=O)C3N2Nc2ccc(C#N)cc2)ccc1O` (configuration not stated), the z-score was -0.523.

For the molecule `COc1ccc([Si](C)(C)[C@@H]2[C@@H](CC(=O)N3Cc4ccccc4C[C@H]3CO)O[C@]3(C(=O)N(Cc4cccc(N5C(=O)c6cccc7cccc5c67)c4)c4ccccc43)[C@H]2C)cc1`, the z-score is 0.226.

As to `COc1ccc(-c2nc(-c3ccccc3)c3c(c2C)CO[Si]3(C(C)C)C(C)C)cn1`, the z-score was -0.512.
